Cycloheximide cs – counter-screen for Shiga toxin inhibitors: cycloheximide protein synthesis inhibition; 300,000 compounds, 12% hits; cell reporter, cycloheximide protein synthesis inhibition counterscreen; AID 2314; max response, %; in the data active means max response mostly above about 13%, no sharp cut-off; inactive means mostly below about 14%; further: read at 38.3 µM for the half of the compounds with a filed dose; 0% is about no effect
HCV inh – HCV inhibition; Huh7.5.1 HCVcc-Cre infection, luciferase reporter, 44 h; AID 651820; Potency, µM (doses to about 41.8 µM), for inactives: at the top dose activity change, negative = inhibition, hits mostly inhibitors; 340,000 compounds, 3.4% hits; further: potency means the concentration at half of the fitted maximal effect; on the % scale 0 is the no-effect control and ±100 the full control effect
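Antiviral activity was scored by luciferase reporter output from cells infected with HCVcc-Cre (~0.5 moi) in presence of compound, 44 h infection period, cells seeded 1,000/well 4 h prior.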
Pf growth 48h – inhibits P. falciparum growth in the first generation, 48 h. P. falciparum luciferase growth in erythrocytes, 48 h. 310,000 compounds, 5.9% hits. Potency, µM (series often up to 28.7 µM), inactives show top-dose activity change, negative = inhibition, actives largely listed as inhibitors; further: potency means the concentration at half of the fitted maximal effect; on the % scale 0 is the no-effect control and ±100 the full control effect
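Read-out is firefly luciferase luminescence from an integrated reporter in P. falciparum, so falling signal marks reduced parasite growth. Infected erythrocytes were at 2% hematocrit and 0.1% parasitemia (final) in Albumax-supplemented RPMI 1640.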
Pf growth 96h – P. falciparum growth inhibition at 96 hours; P. falciparum luciferase reporter growth, 96 h; Potency, µM (titrated, usually from 28.7 µM), without a hit: top-dose activity change, negative = inhibition, actives largely listed as inhibitors; 320,000 compounds, 6.9% hits; further: potency means the concentration at half of the fitted maximal effect; on the % scale 0 is the no-effect control and ±100 the full control effect
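Parasite growth measured via integrated firefly luciferase reporter in P. falciparum. Infected erythrocytes at 2% hematocrit, 0.05% parasitemia final were treated 96 hours at 37 C under 5% CO2, and luminescence was read.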
AMA1 RON2 block – inhibitors of Plasmodium falciparum AMA1-RON2 interaction | AlphaScreen AMA1-biotinylated RON2 peptide binding | Potency, µM (top dose mostly 58.2 µM), without a hit: at the top dose activity change, negative = inhibition, usual class: inhibitors | 360,000 compounds, 0.2% hits | AID 720542;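 further: potency means the concentration at half of the fitted maximal effect; 0% = vehicle wells and -100% = peptide control; nearly all actives have a fitted effect of over 45% in size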
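AMA1 (3D7) with his tag at 25 nM final met compounds first, then biotinylated RON2 peptide at 25 nM; detection used donor plus acceptor beads, 10 µg/mL apiece, read by AlphaScreen after 30 min at room temperature.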
Shiga toxin inh – blocks Shiga toxin action in Vero cells | AID 2315 | Vero cells, Shiga toxin protein synthesis inhibition reporter | 290,000 compounds, 9.2% hits | inhibition, % at 38.7 µM; in the data active means inhibition mostly above about 28%, no sharp cut-off; inactive means mostly below about 43%; further: 0% is about no effect
* hit, by the source's call; i = inactive; ? = inconclusive; / = not tested or not shown; [ ] = another dose, or the depositor's remark. An excerpt weighted towards active compounds, which were near 21% of everything screened. Unless noted, the call rests on the fitted dose curve; in most records, active means well fitted curve in the direction sought with a large enough effect; inconclusive means small, poorly fitted or top-dose-only effect, or another doubt; inactive means no such curve, though single readings can be large; an effect the other way counts as inactive or inconclusive.

SMILES	Cycloheximide cs	HCV inh	Pf growth 48h	Pf growth 96h	AMA1 RON2 block	Shiga toxin inh
Cc1ccc(C)c(S(=O)(=O)N2CCCOC2CNC(=O)C(=O)NCc2ccc3c(c2)OCO3)c1 (configuration not stated)	1.2	-24.2%	-16.6%	?	-3.4%	2.6
COc1ccc(CCC(C(O)C(F)(F)F)S(=O)c2ccccc2)cc1 (configuration not stated)	-0.8	-21.3%	?	2.08µM*	0.7%	-2.3
O=C(N/N=C/c1c[nH]c2ccc(Br)cc12)c1ccn(Cc2ccc(Cl)cc2)n1	-1.7	?	?	?	-4.2%	-3.4
CCC(=O)Nc1cccc(C(=O)/C=C/c2cccs2)c1	36.6*	?	?	?	8.8%	85.0*
O=C1C2C(C(=O)N1/N=C/c1ccc([N+](=O)[O-])o1)C1C=CC2C12CC2 (configuration not stated)	-1.3	10.7%	?	?	0.0%	4.5
CCc1nc2ccccc2c(NC(=O)CN2CCC(C)CC2)c1C	-5.7	8.1%	-7.2%	7.38µM*	-24.6%	-8.8
CCOC(=O)C1CCN(C(=O)CN(c2cc(Cl)ccc2OC)S(=O)(=O)c2ccccc2)CC1	1.0	14.5%	14.7µM*	?	11.6%	-5.9
CN(CCCNC(=O)c1cccc(N2CCCC2=O)c1)c1ccccc1	15.6*	?	?	61.1%	-12.2%	14.5
COCCN1C[C@@H](CO)O[C@@H](n2cnc3c(NCC(C)C)ncnc32)C1	/	/	/	/	10.8%	/
O=C1[C@H]2[C@@H](c3ccc(F)cc3)N3C(=O)N(c4cccc(Br)c4)C(=O)[C@@]3(Cc3ccc(Cl)cc3)[C@H]2C(=O)N1C1CCCCC1	-1.2	6.4%	2.94µM*	3.29µM*	21.4%	-8.8
Cc1ccc(N2CS(=O)(=O)/C(=C/N(C)C)C2=O)cc1	37.8*	4.0%	2.62µM*	219.3%	-6.2%	77.3*
COc1ccc([C@]23Cc4ccccc4C(O2)c2c(cc(-c4ccccc4)oc2=O)O3)cc1	10.3	/	?	?	/	i
O=C(O)Cn1c(O)c(C=Nc2ccccc2)sc1=S	-2.0	9.3%	12.1%	?	11.8%	10.3
CC(C)CC(NC(=O)OC(C)(C)C)c1cn([C@@H](CCC(=O)OC(C)(C)C)C(=O)N2CCN(C(=O)OC(C)(C)C)CC2)nn1 (some centres not stated)	-2.1	13.0%	?	10.4µM*	9.4%	14.4
CCCNC(=O)C1(C)CCCN(C(=O)c2ccc(OC(F)F)cc2)C1 (configuration not stated)	/	/	/	/	11.8%	/
O=C(Nc1ccc(CCC(=O)N2CCCC2)cc1)c1ncn[nH]1	-2.0	3.9%	-14.3%	53.4%	-8.0%	-6.0
COc1cc(OC)c(S(=O)(=O)Nc2ccc(C(=O)O)cc2)cc1S(=O)(=O)Nc1ccc(C(=O)O)cc1	-6.0	17.3%	6.7%	22.1%	-7.9%	10.9
O=C(Nc1nnc(S(=O)(=O)N2CCOCC2)s1)c1ccccc1F	16.8*	?	-3.3%	11.5%	10.2%	15.1
Cc1nc2scc(C)n2c(=O)c1S(=O)(=O)NCC1CCN(Cc2ccc(F)cc2)CC1	-0.6	7.8%	?	33.7%	7.9%	-3.7
CCC(C)C(NC(=O)c1ccccc1NC(=O)c1ccc(C)cc1)C(=O)O (configuration not stated)	55.0*	16.3%	?	-2.8%	-12.0%	93.6*
CCC1=C(OC(=O)N(CC)CC)N2C(=O)OC(=NCCc3c[nH]c4ccccc34)[C@]2(Cc2ccccc2)[C@H]2C1=CC[C@H]1C(=O)N(CC(=O)OC)C(=O)[C@H]12	-3.4	?	5.22µM*	13.1µM*	-24.0%	-1.4
COc1ncc(-c2ccc(N3C(c4ccsc4)=Cc4ccccc4C3CC(C)=O)cc2)cn1 (configuration not stated)	/	/	/	/	8.6%	/
CC(=O)Oc1ccc(Cn2c(C)c(C(=O)NC3CC3)sc2=O)cc1	/	/	/	/	10.9%	/
c1ccc(-c2noc(CCC3CCCC3)n2)cc1	19.6*	-0.2%	38.5%	?	0.0%	3.6
COc1ccc(CCNC(=S)Nc2ccccc2)cc1	14.7	?	10.4µM*	?	-5.1%	3.5
SMILES	Cycloheximide cs	HCV inh	Pf growth 48h	Pf growth 96h	AMA1 RON2 block	Shiga toxin inh
Cc1nc(/N=C(\N)NC(=O)c2ccccc2)nc2ccccc12	49.8*	?	16.8%	1.6%	17.8%	52.0*
COC(=O)C1=C(NC(=O)c2ccccc2C)CCS1	-2.9	-0.9%	8.3%	5.7%	-19.9%	24.8
O=C(COc1ccc(Br)cc1CO)Nc1ccccc1	26.7*	15.8µM*	18.2%	66.7%	-16.1%	159.2
Cc1cccc(N2CCN(C(=O)c3[nH]c(C(F)(F)F)nc3-c3ccccc3)CC2)c1C	/	/	/	/	1.4%	/
O=C(Nc1ccc2c(c1)CCO2)Nc1nnc([C@H]2C[C@H](O)[C@@H](CO)O2)s1	/	/	/	/	0.0%	/
O=C(c1cnc2ccc3ccccc3c2c1)c1cc(F)ccc1O	46.1*	5.62µM*	3.7µM*	?	-18.9%	69.3*
Cc1cc(C)nc(N2CCCC(C(=O)NC(C)C)C2)n1 (configuration not stated)	-1.5	0.4%	-9.0%	?	-1.7%	4.8
CCOC(=O)C1CCN(C(=O)c2ccc(S(=O)(=O)Nc3ccccc3OC)cc2)CC1	/	?	?	11.7µM*	-7.2%	/
COc1ccccc1C(CC(=O)c1ccccc1)C(=O)c1ccccc1 (configuration not stated)	/	/	/	/	1.6%	/
Cc1ccsc1C(=O)N1CCC1(C)C(=O)NS(=O)(=O)c1ccccc1C(F)(F)F (configuration not stated)	/	/	/	/	9.4%	/
COc1ccc(C2CC(c3cccs3)n3nc(N)nc3N2)cc1 (configuration not stated)	7.4*	?	5.2%	?	153.9%	23.0*
CCSc1ncc(/C=N/Nc2ccc(Cl)cc2)n1C	77.4*	?	?	?	?	111.9*
COc1ccc(Nc2nc(NN)nc(Nc3ccc(OC)cc3)n2)cc1	-2.2	?	9.28µM*	3.29µM*	19.8%	/
O=C1c2ccccc2NC(c2cccs2)N1O (configuration not stated)	/	1.5%	-3.7%	3.0%	18.0%	/
O=C(CNc1cccc2ccccc12)N/N=C/c1ccc(OC(=O)/C=C/c2ccco2)cc1	1.1	-6.4%	?	-6.5%	-10.7%	-11.6
COc1ccc(CCNC(=O)CN2C(=O)c3cccc4cccc(c34)C2=O)cc1OC	-2.8	-2.5%	12.4%	10.4µM*	-1.7%	-2.7
CCN(CC)CC(=O)Nc1ccc(C)cc1Br	26.7*	?	10.9%	/	-1.8%	40.3*
CC12CCC(=O)N1C(C(=O)Nc1nnc(SCc3ccccc3F)s1)CS2 (configuration not stated)	19.7*	16.8%	-0.9%	32.7%	3.1%	55.8*
CCc1nc2ccc(C(=O)NCCCn3ccnc3)cn2c1N(CC)C(=O)NCCc1ccccc1	/	/	/	/	-3.2%	/
